# Measurements reported in PubChem BioAssay (NCATS).
# Records with an inconclusive call do not appear. A number with no mark means an inactive call. Calls of active or inactive are those of the source. The call rests on the fitted dose curve; in most records, active means well fitted inhibition curve with a large enough effect; inconclusive means small, poorly fitted or top-dose-only effect; inactive means no such curve, though single readings can be large or run the other way.
# Assay: qHTS Screen of the MIPE 4.0 Collection Against Ewings Sarcoma (RDES) (AID 1259252); further: nearly all actives have a fitted effect of over 35% in size;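 on viability (percent of control): 100% = DMSO-treated cells and 0% = medium-only wells without cells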
# Conditions: RD-ES Ewing sarcoma viability, CellTiter-Glo, 48 h; series mostly up to 45.8 µM; viability (percent of control): at the top concentration
# Procedure, shortened: (§1)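 After a 4 h attachment period in RPMI/5% FBS, cells were pin-dosed with test compounds; DMSO served as negative and 9.2 uM bortezomib (final) as positive control. Luminescent CellTiter-Glo signal at 48 h defined viability.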
# Potency means the concentration at half of the fitted maximal effect.
Compound,viability (percent of control),Potency
C=C(C)[C@@H]1CC[C@]2(C)CC[C@]3(C)[C@H](CC[C@@H]4[C@@]5(C)CC[C@H](O)C(C)(C)[C@H]5CC[C@]43C)[C@@H]12,133%,
O=C1NC(O)CCN1[C@@H]1O[C@H](CO)[C@H](O)[C@H]1O (some centres undefined),129%,
NS(=O)(=O)OC[C@@H]1C[C@@H](n2ccc3c(N[C@H]4CCc5ccccc54)ncnc32)C[C@H]1O,,0.332 µM (active)
Cc1cc(-c2nnc3n2CCCCC3)c(C)n1-c1ccccc1,119%,
NC(=O)Nc1sc(-c2ccc(F)cc2)cc1C(N)=O,,1.05 µM (active)
C=C1CCC2[C@](C)(CO)C(O)CC[C@]2(C)C1CC=C1C(=O)OCC1O (some centres undefined),130% [at 92.2 µM],
CC[C@H]1OC(=O)[C@H](C)[C@@H](O[C@H]2C[C@@](C)(OC)[C@@H](O)[C@H](C)O2)[C@H](C)[C@@H](O[C@@H]2O[C@H](C)C[C@H](N(C)C)[C@@H]2O)[C@](C)(OC)C[C@@H](C)C(=O)[C@H](C)[C@@H](O)[C@]1(C)O,122%,
Cc1ccc2nc(NCCN)c3ncc(C)n3c2c1,,6.62 µM (active)
CCc1cc(C(C)=NOCc2ccc(C3CCCCC3)c(C(F)(F)F)c2)ccc1CN1CC(C(=O)O)C1,122%,
COc1cc(C(=O)NC2CCN(C)CC2)ccc1Nc1ncc2c(n1)N(C1CCCC1)CCC(=O)N2C(C)C,,2.35 µM (active)
CC(C=CC=C(C)C=CC1=C(C)CCCC1(C)C)=CC=CC=C(C)C=CC=C(C)C=CC1=C(C)CCCC1(C)C,,8.33 µM (active)
CCOC(=O)N1CCN([N+]([O-])=NOc2ccc([N+](=O)[O-])cc2C#N)CC1,,2.09 µM (active)
C[C@H]1[C@@H](OC(=O)CCC(=O)O)O[C@@H]2O[C@@]3(C)CC[C@@H]4[C@H](C)CC[C@@H]1[C@@]24OO3,,1.87 µM (active)
C[C@]12CCC(=O)C=C1[C@@H]1CC1[C@H]1[C@H]3[C@@H]4C[C@H]4[C@@]4(CCC(=O)O4)[C@@]3(C)CC[C@H]12 (some centres undefined),115%,
COc1ccc(CCC(=O)c2c(O)cc(O[C@@H]3O[C@H](CO)[C@@H](O)[C@H](O)[C@@H]3O[C@@H]3O[C@@H](C)[C@H](O)[C@@H](O)[C@@H]3O)cc2O)cc1O,,9.35 µM (active)
C[C@H](NCc1ccc(OCc2cccc(F)c2)cc1)C(N)=O,,14.8 µM (active)
CC(=O)[C@]1(O)Cc2c(O)c3c(c(O)c2[C@@H](O[C@H]2C[C@H](N)[C@@H](O)[C@H](C)O2)C1)C(=O)c1ccccc1C3=O,,0.059 µM (active)
CC(C)(O)CC[C@@H](O)[C@](C)(O)[C@H]1CC[C@@]2(O)C3=CC(=O)[C@@H]4C[C@@H](O)[C@@H](O)C[C@]4(C)[C@@H]3CC[C@]12C,108%,
C[C@@H](NCc1cc2ccccc2[nH]1)c1cccc2ccccc12,117%,
CC(C=CC1=C(C)CCCC1(C)C)=CC=CC(C)=CC(=O)Nc1ccc(O)cc1,,2.41 µM (active)
CC(C)C[C@H](NC(=O)CNC(=O)c1cc(Cl)ccc1Cl)B1OC(=O)CC(CC(=O)O)(C(=O)O)O1 (some centres undefined),,0.235 µM (active)
Cc1cn([C@@H]2O[C@H](CO)[C@@H](O)[C@H]2F)c(=O)[nH]c1=O,102%,
c1cncc(CN2CCC(n3ncc4c(N5CCOCC5)nc(-c5ccc6[nH]ccc6c5)nc43)CC2)c1,,13.2 µM (active)
O=C(c1ccc(F)cc1)N1CCC[C@H](c2nc(-c3ccc(F)cc3)no2)C1,114%,
CCCCCCCCCCCCc1ccc(S(=O)(=O)Nc2nncs2)cc1,113%,
COc1ccc(C(C)=O)c(O)c1,118%,
O=C(C=Cc1ccc(CN(CCO)CCc2c[nH]c3ccccc23)cc1)NO,,0.209 µM (active)
COc1cc(C)c(C=CC(C)=CC=CC(C)=CC(=O)O)c(C)c1C,126%,
C[C@H](O)[C@@H]1C(=O)N2C(C(=O)O)=C(S[C@@H]3CN[C@H](CNS(N)(=O)=O)C3)[C@@H](C)[C@@H]12,115%,
C#C[C@]1(O)CC[C@@H]2[C@@H]3CCC4=CC(=O)CC[C@@H]4[C@H]3CC[C@@]21CC,113%,

# Assay: qHTS Screen of the MIPE 4.0 Collection Against Ewings Sarcoma (TC71) (AID 1259253); further: nearly all actives have a fitted effect of over 40% in size;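 on viability (% of DMSO): 100% = DMSO-treated cells and 0% = medium-only wells without cells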
# Conditions: TC71 Ewing sarcoma viability, CellTiter-Glo, 48 h; series mostly up to 45.8 µM; viability (% of DMSO): at the top concentration
# Procedure, shortened: as §1
Compound,viability (% of DMSO),Potency
O=C(O)CCCCCC(=O)NN=C1CCCC1,134%,
CC(C)(C)[N+]([O-])=Cc1ccc(S(=O)(=O)O)cc1S(=O)(=O)O,143%,
C[C@@]12C[C@@]3(O)O[C@@H](O1)[C@]1(COC(=O)c4ccccc4)[C@@H]3C[C@@]12O[C@@H]1O[C@H](CO)[C@@H](O)[C@H](O)[C@@H]1O,126%,
Cc1cncc2cccc(S(=O)(=O)N3CCCN(C(=O)CN)C[C@@H]3C)c12,,14.8 µM (active)
O=C(O)C=Cc1ccc(Cn2ccnc2)cc1,121%,
O=C(CN1C(=O)C2(CCCC2)NC[C@H]1c1cc(F)cc(F)c1)Nc1ccc2c(c1)C[C@@]1(C2)C(=O)Nc2ncccc21,111%,
CCN1CCN(C(=O)N[C@H](C(=O)N[C@@H]2C(=O)N3C(C(=O)O)=C(CSc4nnnn4C)CS[C@@H]23)c2ccc(O)cc2)C(=O)C1=O,117% [at 15.3 µM],
Cc1ccc(-n2[nH]c(C)c(N=Nc3cccc(-c4cccc(C(=O)O)c4)c3O)c2=O)cc1C,,11.8 µM (active)
NC(=NCCCCCCN=C(N)N=C(N)Nc1ccc(Cl)cc1)N=C(N)Nc1ccc(Cl)cc1,,4.18 µM (active)
C=C(C)[C@@H]1CC[C@]2(C)CC[C@]3(C)[C@H](CC[C@@H]4[C@@]5(C)CC[C@H](O)C(C)(C)[C@H]5CC[C@]43C)[C@@H]12,123%,
O=C1NC(O)CCN1[C@@H]1O[C@H](CO)[C@H](O)[C@H]1O (some centres undefined),131%,
NS(=O)(=O)OC[C@@H]1C[C@@H](n2ccc3c(N[C@H]4CCc5ccccc54)ncnc32)C[C@H]1O,,0.264 µM (active)
Cc1cc(-c2nnc3n2CCCCC3)c(C)n1-c1ccccc1,122%,
NC(=O)Nc1sc(-c2ccc(F)cc2)cc1C(N)=O,,1.66 µM (active)
C=C1CCC2[C@](C)(CO)C(O)CC[C@]2(C)C1CC=C1C(=O)OCC1O (some centres undefined),134% [at 92.2 µM],
CC[C@H]1OC(=O)[C@H](C)[C@@H](O[C@H]2C[C@@](C)(OC)[C@@H](O)[C@H](C)O2)[C@H](C)[C@@H](O[C@@H]2O[C@H](C)C[C@H](N(C)C)[C@@H]2O)[C@](C)(OC)C[C@@H](C)C(=O)[C@H](C)[C@@H](O)[C@]1(C)O,118%,
Cc1ccc2nc(NCCN)c3ncc(C)n3c2c1,,4.18 µM (active)
CCc1cc(C(C)=NOCc2ccc(C3CCCCC3)c(C(F)(F)F)c2)ccc1CN1CC(C(=O)O)C1,126%,
COc1cc(C(=O)NC2CCN(C)CC2)ccc1Nc1ncc2c(n1)N(C1CCCC1)CCC(=O)N2C(C)C,,2.09 µM (active)
CC(C=CC=C(C)C=CC1=C(C)CCCC1(C)C)=CC=CC=C(C)C=CC=C(C)C=CC1=C(C)CCCC1(C)C,,18.7 µM (active)

Compound,viability (% of DMSO),Potency
CCOC(=O)N1CCN([N+]([O-])=NOc2ccc([N+](=O)[O-])cc2C#N)CC1,,2.64 µM (active)
C[C@H]1[C@@H](OC(=O)CCC(=O)O)O[C@@H]2O[C@@]3(C)CC[C@@H]4[C@H](C)CC[C@@H]1[C@@]24OO3,,1.32 µM (active)
C[C@]12CCC(=O)C=C1[C@@H]1CC1[C@H]1[C@H]3[C@@H]4C[C@H]4[C@@]4(CCC(=O)O4)[C@@]3(C)CC[C@H]12 (some centres undefined),87.9%,
COc1ccc(CCC(=O)c2c(O)cc(O[C@@H]3O[C@H](CO)[C@@H](O)[C@H](O)[C@@H]3O[C@@H]3O[C@@H](C)[C@H](O)[C@@H](O)[C@@H]3O)cc2O)cc1O,,9.35 µM (active)
C[C@H](NCc1ccc(OCc2cccc(F)c2)cc1)C(N)=O,,14.8 µM (active)
CC(=O)[C@]1(O)Cc2c(O)c3c(c(O)c2[C@@H](O[C@H]2C[C@H](N)[C@@H](O)[C@H](C)O2)C1)C(=O)c1ccccc1C3=O,,0.0372 µM (active)
CC(C)(O)CC[C@@H](O)[C@](C)(O)[C@H]1CC[C@@]2(O)C3=CC(=O)[C@@H]4C[C@@H](O)[C@@H](O)C[C@]4(C)[C@@H]3CC[C@]12C,111%,
C[C@@H](NCc1cc2ccccc2[nH]1)c1cccc2ccccc12,116%,
CC(C=CC1=C(C)CCCC1(C)C)=CC=CC(C)=CC(=O)Nc1ccc(O)cc1,,5.4 µM (active)
CC(C)C[C@H](NC(=O)CNC(=O)c1cc(Cl)ccc1Cl)B1OC(=O)CC(CC(=O)O)(C(=O)O)O1 (some centres undefined),,0.235 µM (active)
Cc1cn([C@@H]2O[C@H](CO)[C@@H](O)[C@H]2F)c(=O)[nH]c1=O,114%,
c1cncc(CN2CCC(n3ncc4c(N5CCOCC5)nc(-c5ccc6[nH]ccc6c5)nc43)CC2)c1,,13.2 µM (active)
O=C(c1ccc(F)cc1)N1CCC[C@H](c2nc(-c3ccc(F)cc3)no2)C1,115%,
CCCCCCCCCCCCc1ccc(S(=O)(=O)Nc2nncs2)cc1,114%,
COc1ccc(C(C)=O)c(O)c1,127%,
O=C(C=Cc1ccc(CN(CCO)CCc2c[nH]c3ccccc23)cc1)NO,,0.187 µM (active)
COc1cc(C)c(C=CC(C)=CC=CC(C)=CC(=O)O)c(C)c1C,133%,
C[C@H](O)[C@@H]1C(=O)N2C(C(=O)O)=C(S[C@@H]3CN[C@H](CNS(N)(=O)=O)C3)[C@@H](C)[C@@H]12,123%,
C#C[C@]1(O)CC[C@@H]2[C@@H]3CCC4=CC(=O)CC[C@@H]4[C@H]3CC[C@@]21CC,115%,
